Compound activity as filed in PubChem.
Only a selection was taken, and hits are over-represented in it overall.
HT1080 IDH1KD tx = toxicity to HT-1080 IDH1 knockdown cells (counter line); HT-1080 IDH1 knockdown viability, ATP luminescence, 48 h; Potency, µM (series often up to 46.1 µM), for the others: at the highest dose activity, negative = toxicity, hits mostly cytotoxic; actives 2% (n = 360,000);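 also: potency is read from the fitted curve at half-maximal effect; 0% = DMSO wells and -100% = cell-free medium wells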
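IDH1KD HT-1080 cells, 750/well, RPMI + 5% FBS; compound pinned after 2 h settling; 48 h, 37 °C; CellTiter-Glo luminescence; % activity normalised to DMSO and no-cell wells; curves fitted, classed by r2 and efficacy.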
IL-1B inflam inh = inflammasome signaling inhibition, IL-1 beta readout; AID 743279; activity change, % at 57.5 µM; actives 4.7% (n = 360,000); THP-1 LPS/ATP IL-1B secretion, AlphaLISA, 16 h; active compounds read low; in the data active = activity change below about -50%; inconclusive = mostly about -30% to -49%
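THP-1 cells pretreated 1 hr with compounds (up to 57.5 uM final), then stimulated with LPS (250 ng/mL final) plus ATP (1.25 mM final); secreted IL-1B measured by AlphaLISA after 16 hr, decreased signal indicating inhibition.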
TDP1 cell noCPT = qHTS for Inhibitors of human tyrosyl-DNA phosphodiesterase 1 (TDP1): qHTS in cells in absence of CPT. actives 15% (n = 420,000). DT40 Tdp1-/- hTDP1 cells, no CPT, ATP luminescence, 48 h. Potency, µM (series often up to 46.2 µM), inactives show top-dose activity change, negative = growth inhibition, usual class: inhibitors; also: potency is read from the fitted curve at half-maximal effect; nearly all actives have a fitted effect of over 55% in size
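Readout: luminescence from CellTiter-Glo after 30 min in the dark at RT. Cells: DT40 Tdp1-/- with stable hTDP1, 400/well. Exposure: compounds alone, ≥48 hr, 37 °C.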
TDP1 cell CPT = DT40-hTDP1 cell growth loss with CPT | chicken DT40 Tdp1-/-;hTDP1 cells + 20 nM CPT, ATP luminescence, 48 h | AID 686979 | Potency, µM (series often up to 46.2 µM), for the others: top-dose activity change, negative = growth inhibition, usual class: inhibitors | actives 12% (n = 420,000); also: potency is read from the fitted curve at half-maximal effect; nearly all actives have a fitted effect of over 55% in size
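Chicken DT40 Tdp1-/- cells complemented with human TDP1, 400 cells/well, exposed to compounds plus 20 nM camptothecin for at least 48 h at 37 C; viability read as ATP content by CellTiter-Glo luminescence.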
ALOX12 inh = inhibitors of human 12S-lipoxygenase ALOX12 | P18054 | purified 12hLO, xylenol orange hydroperoxide absorbance | Potency, µM (highest dose often 108 µM), for the others: at the highest dose activity change, negative = inhibition, most hits filed as inhibitors | actives 1.1% (n = 580,000); also: potency is read from the fitted curve at half-maximal effect
Target sequence (P18054 whole entry, looked up): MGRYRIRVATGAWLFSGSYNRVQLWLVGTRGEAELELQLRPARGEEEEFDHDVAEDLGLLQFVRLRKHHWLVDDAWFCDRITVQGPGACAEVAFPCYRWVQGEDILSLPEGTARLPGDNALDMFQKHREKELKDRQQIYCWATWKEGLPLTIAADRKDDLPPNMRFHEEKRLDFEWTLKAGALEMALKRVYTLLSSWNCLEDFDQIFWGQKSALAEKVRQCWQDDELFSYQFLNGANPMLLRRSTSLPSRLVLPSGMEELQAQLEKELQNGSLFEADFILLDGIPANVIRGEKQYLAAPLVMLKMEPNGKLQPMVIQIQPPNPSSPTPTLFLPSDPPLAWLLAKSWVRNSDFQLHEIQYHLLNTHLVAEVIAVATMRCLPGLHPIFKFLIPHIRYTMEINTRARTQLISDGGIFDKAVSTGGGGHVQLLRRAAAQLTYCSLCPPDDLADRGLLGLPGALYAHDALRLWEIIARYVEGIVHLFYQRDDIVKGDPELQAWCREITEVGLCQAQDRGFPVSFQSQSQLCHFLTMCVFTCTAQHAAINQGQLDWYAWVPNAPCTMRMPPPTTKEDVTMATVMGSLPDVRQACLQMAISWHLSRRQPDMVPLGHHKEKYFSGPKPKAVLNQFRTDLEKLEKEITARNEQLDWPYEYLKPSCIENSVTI
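Hydroperoxide product was detected by ferrous iron/xylenol orange as the 573 to 405 nm absorbance ratio. Arachidonic acid at 40 uM (final) was turned over for 30 min at room temperature by 150 nM human 12hLO, pH 7.0 Hepes buffer, after 15 min compound preincubation.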
HT1080NT lethal = kills 2HG-producing HT-1080-NT fibrosarcoma cells | HT-1080-NT fibrosarcoma viability, CellTiter-Glo ATP luminescence, 48 h | Potency, µM (series often up to 46.1 µM), for the others: at the highest dose activity, negative = less viability, hits mostly cytotoxic | AID 686970 | actives 1.6% (n = 360,000);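 also: NT is the 2HG producing partner of a matched IDH1 knockdown line; potency is read from the fitted curve at half-maximal effect; 0% = DMSO-treated cells and -100% = media-only wells without cells; nearly all actives have a fitted effect of over 55% in size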
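HT-1080-NT fibrosarcoma cells (2HG-overproducing), 750 cells/well in RPMI with 5% FBS, dosed after 2 h and incubated 48 h at 37C. CellTiter-Glo luminescence normalized to DMSO and no-cell wells; concentration-response curves fitted and classed.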
Numbers without * were called inactive. Unless noted, calls follow the shape of the dose curve; as a rule, active = well fitted curve in the direction sought with a large enough effect; inconclusive = small, poorly fitted or top-dose-only effect, or another doubt; inactive = no such curve, though single readings can be large; an effect the other way counts as inactive or inconclusive. Unless noted, % is scaled to controls: 0 for no effect and ±100 for the full control effect.

`Cc1cc(C)c(C)c(S(=O)(=O)N2CCC(C(=O)NCC(c3ccccc3)N(C)C)CC2)c1C` (stereo unspecified) gave HT1080 IDH1KD tx 18µM*, IL-1B inflam inh inconclusive, TDP1 cell noCPT inconclusive, TDP1 cell CPT -1%, ALOX12 inh 3% and HT1080NT lethal inconclusive.
`COc1ccc(OC)c(C2=Nn3c(nnc3-c3ccncc3)SC2)c1` gave HT1080 IDH1KD tx -6%, IL-1B inflam inh -13, TDP1 cell noCPT inconclusive, TDP1 cell CPT inconclusive, ALOX12 inh 5% and HT1080NT lethal inconclusive.
Screening CCN(CC(=O)N1CCN(Cc2ccccc2)CC1)S(=O)(=O)c1ccccc1 returned HT1080 IDH1KD tx -1%, IL-1B inflam inh 7, TDP1 cell noCPT inconclusive, TDP1 cell CPT -22%, ALOX12 inh -7% and HT1080NT lethal 1%.
Cc1cc(C(=O)N2C[C@@H](CO)[C@H](c3nc(C4CC4)no3)C2)ccn1 was read as ALOX12 inh 5%.
Cc1ccsc1CNC(=O)C1(C)CCCN1CC(C)C (stereo unspecified) was read as HT1080 IDH1KD tx 6%, IL-1B inflam inh 11, TDP1 cell noCPT inconclusive, TDP1 cell CPT 15µM*, ALOX12 inh 5% and HT1080NT lethal 16%.
`COc1ccc(-c2nc3ccccc3c(=O)n2CCOc2c(C)cccc2C)cc1` gave HT1080 IDH1KD tx 11%, IL-1B inflam inh 45, TDP1 cell noCPT inconclusive, TDP1 cell CPT -14%, ALOX12 inh -7% and HT1080NT lethal 11%.
Screening COC(=O)CSc1cccc2c1C(=O)CC2c1ccccc1 (stereo unspecified) returned HT1080 IDH1KD tx 4%, IL-1B inflam inh -12, TDP1 cell noCPT -6%, TDP1 cell CPT 6%, ALOX12 inh 2% and HT1080NT lethal 0%.
Cc1ccc(-c2nc3ccc(Cl)cn3c2Nc2ccc3c(c2)OCCO3)o1 was read as TDP1 cell noCPT 16µM*, TDP1 cell CPT 21µM* and ALOX12 inh -15%.
`COCCOC(=O)C1=C(C)NC(=O)NC1c1cccs1` (stereo unspecified) gave HT1080 IDH1KD tx 10%, IL-1B inflam inh 10, TDP1 cell noCPT -16%, TDP1 cell CPT -8%, ALOX12 inh 2% and HT1080NT lethal 7%.
`O=C(CSc1nc(-c2ccccc2F)nc2cc(=O)[nH]n12)N1CCCc2ccccc21` gave ALOX12 inh -58%.
CCOc1ccccc1NC(=O)C(NS(=O)(=O)c1cccc2nsnc12)c1ccccc1 (stereo unspecified) was read as TDP1 cell noCPT inconclusive, TDP1 cell CPT -3% and ALOX12 inh -12%.
Screening CCOc1ccc(NC(=O)Cn2c(=O)n(CCCCCC(=O)NCc3ccccc3)c(=O)c3sccc32)cc1 returned TDP1 cell noCPT 16µM*, TDP1 cell CPT inconclusive and ALOX12 inh inconclusive.
For COc1ccc(CCNC(=O)c2nnn3c2COC(c2ccc(C)cc2)C3)cc1OC (stereo unspecified) the results were ALOX12 inh 35%.
Cc1cccc(NC(=S)N/N=C/c2ccc3c(c2)OCO3)c1 was read as HT1080 IDH1KD tx 7%, IL-1B inflam inh 9, TDP1 cell noCPT inconclusive, TDP1 cell CPT inconclusive, ALOX12 inh inconclusive and HT1080NT lethal 2%.
For COc1ccc(-n2c(C)cc(C(=O)COC(=O)Cc3n[nH]c(=O)c4ccccc34)c2C)cc1 the results were HT1080 IDH1KD tx inconclusive, IL-1B inflam inh -7, TDP1 cell noCPT 9.2µM*, TDP1 cell CPT 12µM*, ALOX12 inh -12% and HT1080NT lethal inconclusive.
`COc1ccccc1-c1cc(C(=O)N/N=C/c2ccoc2)c2ccccc2n1` gave HT1080 IDH1KD tx 0%, IL-1B inflam inh 28, TDP1 cell noCPT 7.3µM*, TDP1 cell CPT inconclusive, ALOX12 inh 0% and HT1080NT lethal -9%.
For OCCN(CCO)CC(O)CN1c2ccccc2Sc2ccccc21 (stereo unspecified) the results were HT1080 IDH1KD tx -5%, IL-1B inflam inh -19, TDP1 cell noCPT -14%, TDP1 cell CPT -15% and HT1080NT lethal -8%.
Screening O=C1S/C(=C\c2ccc(N3CCOCC3)o2)C(=O)N1Cc1c(F)cccc1Cl returned HT1080 IDH1KD tx 3.5µM*, IL-1B inflam inh 20, TDP1 cell noCPT inconclusive, TDP1 cell CPT 7.3µM*, ALOX12 inh 32µM* and HT1080NT lethal inconclusive.
For CCc1cccc(NC(=O)C2CCN(S(=O)(=O)c3cccc(-c4noc(C)n4)c3)CC2)c1 the results were TDP1 cell noCPT 21µM*, TDP1 cell CPT inconclusive and ALOX12 inh -17%.
Cc1nc2ncnn2c(N2CCN(c3cccc(C(F)(F)F)c3)CC2)c1C was read as HT1080 IDH1KD tx inconclusive, IL-1B inflam inh inconclusive, TDP1 cell noCPT 21µM*, TDP1 cell CPT 16µM*, ALOX12 inh 1% and HT1080NT lethal inconclusive.
CCc1noc(CC2CCOC3(CCN(S(=O)(=O)c4cccc(Cl)c4)CC3)C2)n1 (stereo unspecified) was read as ALOX12 inh 10%.
Cc1ccc(-c2nc(CS(=O)CC(=O)NCc3ccc4c(c3)OCO4)c(C)o2)cc1 (stereo unspecified) was read as HT1080 IDH1KD tx -5%, IL-1B inflam inh -12, TDP1 cell noCPT 16µM*, TDP1 cell CPT inconclusive and HT1080NT lethal -1%.
`CC(C)(C)c1ccc(NC(=O)c2ccsc2)cc1` gave HT1080 IDH1KD tx inconclusive, IL-1B inflam inh inconclusive, TDP1 cell noCPT 23µM*, TDP1 cell CPT inconclusive, ALOX12 inh 305% and HT1080NT lethal -26%.
COc1ccc(-c2noc(CNS(=O)(=O)c3ccc(NC(C)=O)cc3)n2)cc1 was read as HT1080 IDH1KD tx -2%, IL-1B inflam inh 1, TDP1 cell noCPT -21%, TDP1 cell CPT inconclusive, ALOX12 inh 4% and HT1080NT lethal -1%.
Screening Cn1cnc2c1c(=O)n(CCCSc1nnc(-c3cccc(Cl)c3)o1)c(=O)n2C returned ALOX12 inh -1%.
CC(C)C[C@H]1CNC(=S)N1C[C@H]1CCCN1C[C@H](CC(C)C)N1C[C@H](Cc2ccc(O)cc2)N(CC2CCCCCC2)C1=S was read as HT1080 IDH1KD tx inconclusive, IL-1B inflam inh -59*, TDP1 cell noCPT 8.2µM*, TDP1 cell CPT 16µM*, ALOX12 inh -68% and HT1080NT lethal inconclusive.
For NNC(=S)NC1CCCCCCCCCCC1 the results were HT1080 IDH1KD tx -21%, IL-1B inflam inh 0, TDP1 cell noCPT 8.2µM*, TDP1 cell CPT inconclusive, ALOX12 inh inconclusive and HT1080NT lethal -23%.
CC(Sc1nc2cc(S(=O)(=O)N3CCCCC3)ccc2o1)C(=O)Nc1ccc(F)cc1 (stereo unspecified) was read as ALOX12 inh -3%.
CN(CC1CCCCC1)C1CCc2nn(C)c(=O)n2CC1 (stereo unspecified) was read as ALOX12 inh -3%.
`CC(=O)c1c(C)oc2c1cc(NS(=O)(=O)c1ccc(C(C)(C)C)cc1)c1ccccc12` gave TDP1 cell noCPT 21µM*, TDP1 cell CPT inconclusive and ALOX12 inh -28%.
`O=[N+]([O-])c1ccccc1N/N=C/c1c[nH]c2ccccc12` gave HT1080 IDH1KD tx inconclusive, IL-1B inflam inh -21, TDP1 cell noCPT inconclusive, TDP1 cell CPT inconclusive, ALOX12 inh inconclusive and HT1080NT lethal inconclusive.
